# Data from paper PMC7862700, “An all-to-all approach to the identification of sequence-specific readers for epigenetic DNA modifications on cytosine”.
# Assays:
# Test in all cases: DAPPL (digital affinity profiling via proximity ligation, sequencing); 10 mM Tris-HCl pH 7.5, 50 mM NaCl, 1 mM DTT, 4% glycerol, room temperature, 30 min; GST-TFs on glutathione beads, 16-mer random dsDNA library, 0.1% formaldehyde crosslink after washing; high values mean tight binding
# [1] = biological target: T1, FLI1 (Homo sapiens, UniProt Q01543 1-452); conditions: protein: recombinant; tags: N-terminal GST; dsDNA, one strand shown
# T1 sequence: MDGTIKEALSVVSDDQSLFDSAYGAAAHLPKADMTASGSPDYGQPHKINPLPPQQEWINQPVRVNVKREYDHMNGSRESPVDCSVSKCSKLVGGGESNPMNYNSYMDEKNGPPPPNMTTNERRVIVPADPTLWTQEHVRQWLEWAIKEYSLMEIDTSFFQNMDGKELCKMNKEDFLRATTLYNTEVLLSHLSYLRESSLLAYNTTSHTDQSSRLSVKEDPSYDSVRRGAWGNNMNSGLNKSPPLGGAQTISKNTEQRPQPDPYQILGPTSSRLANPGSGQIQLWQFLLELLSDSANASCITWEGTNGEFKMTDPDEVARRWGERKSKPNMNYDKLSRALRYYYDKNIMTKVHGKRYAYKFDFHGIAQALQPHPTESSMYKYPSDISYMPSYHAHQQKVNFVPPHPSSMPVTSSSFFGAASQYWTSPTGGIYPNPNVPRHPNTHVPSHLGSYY
# Summary of the method: (§1)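 A tag-only sample was pooled with DNA-barcoded human transcription factors that had been expressed in yeast as GST fusions and captured on glutathione beads. The pools were incubated for 30 min at room temperature with 200 nmole of a random double-stranded 16-mer DNA library in Tris/NaCl/DTT/glycerol buffer, then washed, crosslinked with 0.1% formaldehyde, proximity-ligated (BsaI/T4 ligase, 1 h, 37 °C), PCR-amplified and sequenced on an Illumina NextSeq500. Binding signal is each hexamer's read frequency for a factor divided by its frequency for the tag-only sample.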
# [2] = biological target: T2, ELK1 (Homo sapiens, UniProt P19419 1-428); conditions: protein: recombinant; tags: N-terminal GST; dsDNA, one strand shown
# T2 sequence: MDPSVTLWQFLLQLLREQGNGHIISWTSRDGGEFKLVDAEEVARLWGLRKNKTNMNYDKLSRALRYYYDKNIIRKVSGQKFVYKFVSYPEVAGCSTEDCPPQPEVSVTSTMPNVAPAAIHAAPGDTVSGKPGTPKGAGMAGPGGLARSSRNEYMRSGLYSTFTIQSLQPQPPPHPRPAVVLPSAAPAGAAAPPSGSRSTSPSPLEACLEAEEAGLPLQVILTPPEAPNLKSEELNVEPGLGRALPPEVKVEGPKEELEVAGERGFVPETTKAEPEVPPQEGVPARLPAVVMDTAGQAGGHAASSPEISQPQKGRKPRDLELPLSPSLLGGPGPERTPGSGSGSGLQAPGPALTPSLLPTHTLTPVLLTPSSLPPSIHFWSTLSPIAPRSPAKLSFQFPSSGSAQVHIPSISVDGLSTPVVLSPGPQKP
# Summary of the method: as §1
# [3] = biological target: T3, GABPA (Homo sapiens, UniProt Q06546 1-454); conditions: protein: recombinant; tags: N-terminal GST; dsDNA, one strand shown
# T3 sequence: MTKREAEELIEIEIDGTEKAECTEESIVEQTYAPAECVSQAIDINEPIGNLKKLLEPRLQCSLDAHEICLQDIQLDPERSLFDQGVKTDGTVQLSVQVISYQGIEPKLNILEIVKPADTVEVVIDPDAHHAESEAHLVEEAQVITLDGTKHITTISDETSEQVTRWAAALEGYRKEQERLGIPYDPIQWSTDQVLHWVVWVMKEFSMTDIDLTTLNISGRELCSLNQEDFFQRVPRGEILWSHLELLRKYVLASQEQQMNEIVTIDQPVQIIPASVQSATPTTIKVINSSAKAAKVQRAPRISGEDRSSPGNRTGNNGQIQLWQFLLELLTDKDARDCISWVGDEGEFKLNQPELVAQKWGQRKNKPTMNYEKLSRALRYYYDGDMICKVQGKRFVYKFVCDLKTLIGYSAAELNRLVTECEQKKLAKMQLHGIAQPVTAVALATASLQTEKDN
# Summary of the method: as §1
# [4] = biological target: T4, ERG (Homo sapiens, UniProt P11308 1-479); conditions: protein: recombinant; tags: N-terminal GST; dsDNA, one strand shown
# T4 sequence: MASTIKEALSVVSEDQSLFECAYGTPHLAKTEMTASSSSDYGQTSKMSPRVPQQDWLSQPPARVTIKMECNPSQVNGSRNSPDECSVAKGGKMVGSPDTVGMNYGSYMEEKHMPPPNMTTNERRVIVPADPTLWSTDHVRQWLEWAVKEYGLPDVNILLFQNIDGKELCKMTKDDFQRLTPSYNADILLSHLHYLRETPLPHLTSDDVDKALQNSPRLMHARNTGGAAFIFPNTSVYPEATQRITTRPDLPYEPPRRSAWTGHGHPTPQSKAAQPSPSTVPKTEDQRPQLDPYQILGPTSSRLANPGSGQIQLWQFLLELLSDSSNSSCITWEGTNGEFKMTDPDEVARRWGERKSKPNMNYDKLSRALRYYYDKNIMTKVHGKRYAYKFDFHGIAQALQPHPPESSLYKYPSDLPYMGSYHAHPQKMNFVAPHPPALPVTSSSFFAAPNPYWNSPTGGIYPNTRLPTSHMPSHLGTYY
# Summary of the method: as §1
# [5] = biological target: ELF1 (Homo sapiens, UniProt P32519 1-619); conditions: protein: recombinant; tags: N-terminal GST; dsDNA, one strand shown
# Chain of ELF1 (P32519 whole entry): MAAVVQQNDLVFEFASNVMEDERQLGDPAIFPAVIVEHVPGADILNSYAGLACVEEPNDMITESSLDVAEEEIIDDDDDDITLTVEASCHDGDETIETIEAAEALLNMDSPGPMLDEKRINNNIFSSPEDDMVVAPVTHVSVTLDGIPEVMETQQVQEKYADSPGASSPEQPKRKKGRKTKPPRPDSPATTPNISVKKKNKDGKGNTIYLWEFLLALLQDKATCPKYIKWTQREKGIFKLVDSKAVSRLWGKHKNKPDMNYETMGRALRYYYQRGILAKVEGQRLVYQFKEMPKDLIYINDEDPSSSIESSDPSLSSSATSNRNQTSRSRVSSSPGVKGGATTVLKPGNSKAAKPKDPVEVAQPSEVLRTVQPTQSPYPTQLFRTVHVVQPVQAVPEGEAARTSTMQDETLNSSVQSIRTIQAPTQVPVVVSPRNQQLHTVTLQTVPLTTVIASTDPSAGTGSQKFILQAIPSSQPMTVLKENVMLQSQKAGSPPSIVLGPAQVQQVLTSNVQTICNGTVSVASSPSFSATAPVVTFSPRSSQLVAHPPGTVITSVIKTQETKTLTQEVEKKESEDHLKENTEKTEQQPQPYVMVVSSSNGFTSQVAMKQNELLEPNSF
# Summary of the method: as §1
# [6] = biological target: T5, EHF (Homo sapiens, UniProt Q9NZC4 1-300); conditions: protein: recombinant; tags: N-terminal GST; dsDNA, one strand shown
# T5 sequence: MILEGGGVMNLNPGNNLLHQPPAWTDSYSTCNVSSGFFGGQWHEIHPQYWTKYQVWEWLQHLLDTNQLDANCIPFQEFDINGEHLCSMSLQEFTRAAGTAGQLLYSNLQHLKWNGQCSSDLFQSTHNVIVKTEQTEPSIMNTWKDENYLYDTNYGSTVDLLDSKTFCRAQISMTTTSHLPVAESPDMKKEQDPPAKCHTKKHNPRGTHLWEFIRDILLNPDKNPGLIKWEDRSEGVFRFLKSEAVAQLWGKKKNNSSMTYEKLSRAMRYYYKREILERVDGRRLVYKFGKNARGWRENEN
# Summary of the method: as §1
# [7] = biological target: SPI1 (Homo sapiens, UniProt P17947 1-270); conditions: protein: recombinant; tags: N-terminal GST; dsDNA, one strand shown
# Summary of the method: as §1
# [8] = biological target: SPIB (Homo sapiens, UniProt Q01892 1-262); conditions: protein: recombinant; tags: N-terminal GST; dsDNA, one strand shown
# Chain of SPIB (Q01892 whole entry): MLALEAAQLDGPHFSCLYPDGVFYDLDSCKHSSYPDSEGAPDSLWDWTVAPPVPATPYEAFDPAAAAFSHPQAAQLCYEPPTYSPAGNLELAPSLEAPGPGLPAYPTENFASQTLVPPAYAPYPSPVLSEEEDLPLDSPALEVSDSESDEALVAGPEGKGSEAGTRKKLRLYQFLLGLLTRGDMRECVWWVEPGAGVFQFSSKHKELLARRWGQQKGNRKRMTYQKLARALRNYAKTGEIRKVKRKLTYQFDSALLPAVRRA
# Summary of the method: as §1
# [9] = biological target: T6, ELK3 (Homo sapiens, UniProt P41970 1-407); conditions: protein: recombinant; tags: N-terminal GST; dsDNA, one strand shown
# T6 sequence: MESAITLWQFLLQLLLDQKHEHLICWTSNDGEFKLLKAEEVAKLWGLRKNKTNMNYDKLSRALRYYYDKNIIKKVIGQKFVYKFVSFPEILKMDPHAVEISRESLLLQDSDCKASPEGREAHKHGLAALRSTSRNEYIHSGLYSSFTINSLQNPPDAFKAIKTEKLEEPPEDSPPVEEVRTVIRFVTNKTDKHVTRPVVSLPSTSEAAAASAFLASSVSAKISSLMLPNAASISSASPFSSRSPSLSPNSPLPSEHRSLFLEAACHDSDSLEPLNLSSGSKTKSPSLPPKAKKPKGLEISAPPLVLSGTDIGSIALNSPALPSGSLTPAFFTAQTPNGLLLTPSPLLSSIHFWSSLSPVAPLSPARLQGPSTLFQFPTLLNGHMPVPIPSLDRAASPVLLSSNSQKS
# Summary of the method: as §1
# [10] = biological target: T7, FEV (Homo sapiens, UniProt Q99581 1-238); conditions: protein: recombinant; tags: N-terminal GST; dsDNA, one strand shown
# T7 sequence: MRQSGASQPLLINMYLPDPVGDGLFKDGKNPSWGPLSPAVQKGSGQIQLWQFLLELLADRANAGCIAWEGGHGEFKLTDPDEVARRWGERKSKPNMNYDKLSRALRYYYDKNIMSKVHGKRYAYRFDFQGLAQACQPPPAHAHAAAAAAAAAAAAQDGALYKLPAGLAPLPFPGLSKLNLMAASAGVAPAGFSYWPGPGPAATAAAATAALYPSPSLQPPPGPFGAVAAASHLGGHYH
# Summary of the method: as §1
# [11] = biological target: ETV5 (Homo sapiens, UniProt P41161 1-510); conditions: protein: recombinant; tags: N-terminal GST; dsDNA, one strand shown
# Chain of ETV5 (P41161 whole entry): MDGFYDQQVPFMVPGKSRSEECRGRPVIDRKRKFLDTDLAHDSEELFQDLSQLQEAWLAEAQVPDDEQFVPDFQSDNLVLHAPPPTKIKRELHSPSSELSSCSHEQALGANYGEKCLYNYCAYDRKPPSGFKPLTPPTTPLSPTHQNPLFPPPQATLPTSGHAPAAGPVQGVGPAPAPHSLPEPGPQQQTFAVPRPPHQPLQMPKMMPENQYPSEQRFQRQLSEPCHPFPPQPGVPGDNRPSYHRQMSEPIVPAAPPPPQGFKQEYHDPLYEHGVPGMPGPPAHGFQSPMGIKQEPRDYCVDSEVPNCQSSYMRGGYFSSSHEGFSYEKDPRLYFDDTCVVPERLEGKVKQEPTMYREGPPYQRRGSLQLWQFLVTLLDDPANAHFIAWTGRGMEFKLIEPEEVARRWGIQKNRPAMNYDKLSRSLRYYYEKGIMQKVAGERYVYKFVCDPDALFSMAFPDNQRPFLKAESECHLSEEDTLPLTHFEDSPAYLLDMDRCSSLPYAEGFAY
# Summary of the method: as §1
# [12] = biological target: HSF1 (Homo sapiens, UniProt Q00613 1-529); conditions: protein: recombinant; tags: N-terminal GST; chain copies: 3; dsDNA, one strand shown
# Chain of HSF1 (Q00613 whole entry): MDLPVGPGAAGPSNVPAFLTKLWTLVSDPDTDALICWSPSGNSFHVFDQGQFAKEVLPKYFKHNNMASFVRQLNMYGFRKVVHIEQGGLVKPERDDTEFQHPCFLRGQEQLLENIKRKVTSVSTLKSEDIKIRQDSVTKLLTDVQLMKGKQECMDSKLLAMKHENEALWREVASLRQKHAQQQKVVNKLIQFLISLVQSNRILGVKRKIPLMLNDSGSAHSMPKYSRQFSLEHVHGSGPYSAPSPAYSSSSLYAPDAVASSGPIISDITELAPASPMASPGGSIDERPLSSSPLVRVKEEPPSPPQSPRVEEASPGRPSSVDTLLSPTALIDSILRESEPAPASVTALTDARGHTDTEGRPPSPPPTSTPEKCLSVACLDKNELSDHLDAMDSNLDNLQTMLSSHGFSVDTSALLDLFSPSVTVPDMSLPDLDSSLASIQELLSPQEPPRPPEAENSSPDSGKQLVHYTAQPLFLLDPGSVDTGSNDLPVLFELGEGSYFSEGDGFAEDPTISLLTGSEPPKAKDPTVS
# Summary of the method: as §1
# [13] = biological target: T8, SPIC (Homo sapiens, UniProt Q8N5J4 1-248); conditions: protein: recombinant; tags: N-terminal GST; dsDNA, one strand shown
# T8 sequence: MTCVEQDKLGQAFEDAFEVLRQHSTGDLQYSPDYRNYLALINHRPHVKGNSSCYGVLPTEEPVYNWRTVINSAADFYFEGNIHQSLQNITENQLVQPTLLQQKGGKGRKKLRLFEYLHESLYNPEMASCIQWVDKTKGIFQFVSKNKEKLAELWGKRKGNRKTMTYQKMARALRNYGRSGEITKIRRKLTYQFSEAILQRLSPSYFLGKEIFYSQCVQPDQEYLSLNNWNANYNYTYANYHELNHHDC
# Summary of the method: as §1
# [14] = biological target: ELF4 (Homo sapiens, UniProt Q99607 1-663); conditions: protein: recombinant; tags: N-terminal GST; dsDNA, one strand shown
# Chain of ELF4 (Q99607 whole entry): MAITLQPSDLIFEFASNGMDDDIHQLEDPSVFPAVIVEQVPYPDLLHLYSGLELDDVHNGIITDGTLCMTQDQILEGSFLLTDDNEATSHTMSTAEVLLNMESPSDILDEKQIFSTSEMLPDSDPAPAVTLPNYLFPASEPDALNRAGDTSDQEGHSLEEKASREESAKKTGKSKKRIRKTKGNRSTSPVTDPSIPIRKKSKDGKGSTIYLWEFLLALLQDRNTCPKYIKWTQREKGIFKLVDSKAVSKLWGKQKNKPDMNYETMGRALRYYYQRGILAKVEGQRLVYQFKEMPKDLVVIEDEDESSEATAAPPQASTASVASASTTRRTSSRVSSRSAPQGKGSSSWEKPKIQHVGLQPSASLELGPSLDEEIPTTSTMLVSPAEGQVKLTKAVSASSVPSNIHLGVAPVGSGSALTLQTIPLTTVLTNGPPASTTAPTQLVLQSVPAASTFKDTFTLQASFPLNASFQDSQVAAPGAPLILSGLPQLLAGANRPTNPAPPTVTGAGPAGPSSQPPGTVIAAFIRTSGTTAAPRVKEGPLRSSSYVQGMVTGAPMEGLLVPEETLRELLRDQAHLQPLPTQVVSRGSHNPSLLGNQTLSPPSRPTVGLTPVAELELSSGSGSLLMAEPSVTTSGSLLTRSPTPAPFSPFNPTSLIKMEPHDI
# Summary of the method: as §1
# [15] = biological target: T9, ELK4 (Homo sapiens, UniProt P28324-2 1-405); conditions: protein: recombinant; tags: N-terminal GST; dsDNA, one strand shown
# T9 sequence: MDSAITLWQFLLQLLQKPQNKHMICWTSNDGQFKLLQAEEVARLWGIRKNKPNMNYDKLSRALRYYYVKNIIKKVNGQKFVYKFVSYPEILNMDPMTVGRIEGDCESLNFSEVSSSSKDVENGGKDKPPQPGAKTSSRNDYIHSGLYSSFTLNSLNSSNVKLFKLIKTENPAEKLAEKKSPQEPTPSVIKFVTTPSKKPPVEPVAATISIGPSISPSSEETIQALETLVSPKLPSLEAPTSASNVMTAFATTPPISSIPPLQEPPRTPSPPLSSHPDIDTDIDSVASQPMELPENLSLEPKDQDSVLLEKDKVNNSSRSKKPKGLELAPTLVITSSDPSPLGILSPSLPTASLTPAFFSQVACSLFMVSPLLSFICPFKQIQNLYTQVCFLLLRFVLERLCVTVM
# Summary of the method: as §1
# [16] = biological target: T10, ETV2 (Homo sapiens, UniProt O00321 1-342); conditions: protein: recombinant; tags: N-terminal GST; dsDNA, one strand shown
# T10 sequence: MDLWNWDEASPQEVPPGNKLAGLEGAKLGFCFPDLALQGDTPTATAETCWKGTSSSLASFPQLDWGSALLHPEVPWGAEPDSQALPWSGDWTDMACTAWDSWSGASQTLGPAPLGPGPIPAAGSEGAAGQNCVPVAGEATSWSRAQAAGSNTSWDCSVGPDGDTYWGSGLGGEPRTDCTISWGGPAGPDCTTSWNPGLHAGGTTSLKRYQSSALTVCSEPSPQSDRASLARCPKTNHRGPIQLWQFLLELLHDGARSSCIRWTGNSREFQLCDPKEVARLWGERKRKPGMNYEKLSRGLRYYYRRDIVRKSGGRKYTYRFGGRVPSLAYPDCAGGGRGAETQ
# Summary of the method: as §1
# [17] = biological target: T11, ELF3 (Homo sapiens, UniProt P78545 1-371); conditions: protein: recombinant; tags: N-terminal GST; dsDNA, one strand shown
# T11 sequence: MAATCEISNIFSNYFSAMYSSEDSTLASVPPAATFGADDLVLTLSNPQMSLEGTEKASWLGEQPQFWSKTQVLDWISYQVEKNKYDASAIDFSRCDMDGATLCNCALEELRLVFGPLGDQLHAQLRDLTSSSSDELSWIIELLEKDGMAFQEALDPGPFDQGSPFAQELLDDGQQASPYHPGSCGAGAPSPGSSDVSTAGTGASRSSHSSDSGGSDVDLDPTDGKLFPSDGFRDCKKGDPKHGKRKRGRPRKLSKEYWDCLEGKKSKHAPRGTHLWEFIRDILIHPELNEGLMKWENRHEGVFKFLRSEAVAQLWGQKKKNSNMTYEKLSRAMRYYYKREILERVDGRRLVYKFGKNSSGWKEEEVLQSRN
# Summary of the method: as §1
# [18] = biological target: CRX (Homo sapiens, UniProt O43186 1-299); conditions: protein: recombinant; tags: N-terminal GST; dsDNA, one strand shown
# Chain of CRX (O43186 whole entry): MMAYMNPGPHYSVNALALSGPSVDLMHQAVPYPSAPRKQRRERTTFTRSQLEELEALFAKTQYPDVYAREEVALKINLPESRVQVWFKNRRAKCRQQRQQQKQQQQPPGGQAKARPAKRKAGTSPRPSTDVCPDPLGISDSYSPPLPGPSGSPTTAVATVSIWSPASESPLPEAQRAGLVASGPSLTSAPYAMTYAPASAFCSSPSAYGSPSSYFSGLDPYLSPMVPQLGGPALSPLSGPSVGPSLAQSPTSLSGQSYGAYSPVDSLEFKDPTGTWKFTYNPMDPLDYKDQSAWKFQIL
# Summary of the method: as §1
# [19] = biological target: ETV1 (Homo sapiens, UniProt P50549 1-477); conditions: protein: recombinant; tags: N-terminal GST; dsDNA, one strand shown
# Chain of ETV1 (P50549 whole entry): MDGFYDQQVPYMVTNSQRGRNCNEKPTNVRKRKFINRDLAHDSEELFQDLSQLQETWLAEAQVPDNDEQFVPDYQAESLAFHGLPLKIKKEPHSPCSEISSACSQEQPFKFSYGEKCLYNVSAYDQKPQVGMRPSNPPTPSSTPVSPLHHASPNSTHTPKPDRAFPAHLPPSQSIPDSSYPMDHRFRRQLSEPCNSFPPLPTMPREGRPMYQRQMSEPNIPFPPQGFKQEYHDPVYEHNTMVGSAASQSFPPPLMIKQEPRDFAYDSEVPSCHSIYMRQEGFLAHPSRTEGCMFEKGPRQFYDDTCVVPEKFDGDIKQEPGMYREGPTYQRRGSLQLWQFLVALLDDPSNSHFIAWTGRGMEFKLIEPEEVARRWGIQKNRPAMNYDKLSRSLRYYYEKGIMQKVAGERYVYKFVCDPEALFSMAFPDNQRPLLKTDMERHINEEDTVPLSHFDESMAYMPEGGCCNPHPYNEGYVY
# Summary of the method: as §1
sequence,measurement,setting,value
TCAACC,binding signal,[1],"1.23 fold enrichment (6-mer frequency, TF over GST control)"
same,binding signal,[2],"1.24 fold enrichment (6-mer frequency, TF over GST control)"
same,binding signal,[3],"1.22 fold enrichment (6-mer frequency, TF over GST control)"
same,binding signal,[4],"1.14 fold enrichment (6-mer frequency, TF over GST control)"
same,binding signal,[5],"1.16 fold enrichment (6-mer frequency, TF over GST control)"
same,binding signal,[6],"1.15 fold enrichment (6-mer frequency, TF over GST control)"
same,binding signal,[7],"1.16 fold enrichment (6-mer frequency, TF over GST control)"
same,binding signal,[8],"1.17 fold enrichment (6-mer frequency, TF over GST control)"
same,binding signal,[9],"1.32 fold enrichment (6-mer frequency, TF over GST control)"
same,binding signal,[10],"1.19 fold enrichment (6-mer frequency, TF over GST control)"
same,binding signal,[11],"1.22 fold enrichment (6-mer frequency, TF over GST control)"
same,binding signal,[12],"1.03 fold enrichment (6-mer frequency, TF over GST control)"
same,binding signal,[13],"1.07 fold enrichment (6-mer frequency, TF over GST control)"
same,binding signal,[14],"1.19 fold enrichment (6-mer frequency, TF over GST control)"
same,binding signal,[15],"1.16 fold enrichment (6-mer frequency, TF over GST control)"
same,binding signal,[16],"1.3 fold enrichment (6-mer frequency, TF over GST control)"
same,binding signal,[17],"1.16 fold enrichment (6-mer frequency, TF over GST control)"
same,binding signal,[18],"1.09 fold enrichment (6-mer frequency, TF over GST control)"
same,binding signal,[19],"1.23 fold enrichment (6-mer frequency, TF over GST control)"
